Shown are actives, neighbours in structure and some others; about 19% of the full set was active somewhere.
TDP1 cell CPT: DT40-hTDP1 cell growth loss with CPT. chicken DT40 Tdp1-/-;hTDP1 cells + 20 nM CPT, ATP luminescence, 48 h. Potency, µM (doses to about 46.2 µM), without a hit: top-dose activity change, negative = growth inhibition, most hits filed as inhibitors. hit rate 12% among 420,000. AID 686979; also: nearly all actives have a fitted effect of over 55% in size
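Chicken DT40 Tdp1-/- cells stably complemented with human TDP1 were seeded at 400 cells/well in medium containing 20 nM camptothecin, exposed to pin-transferred compounds, and grown at 37 °C for at least 48 hr. Viability was read as ATP luminescence.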
KB-V1 cytotox: kills drug-selected multidrug resistant KB-V1 cells. hit rate 3.4% among 400,000. AID 1347076. KB-V1 MDR cells viability, CellTiter-Glo, 72 h. Potency, µM (doses to about 46.1 µM), usual class: cytotoxic; also: nearly all actives have a fitted effect of over 60% in size
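In this primary screen, KB-V1 cells overexpressing P-gp are incubated with library compounds (lowest to highest concentration) for 72 h at 37 degrees C before a luminescent ATP viability read.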
HT1080 IDH1KD tx: kills HT-1080 cells with IDH1 knockdown | HT-1080 IDH1 knockdown viability, ATP luminescence, 48 h | Potency, µM (titrated, usually from 46.1 µM), for the others: at the top dose activity, negative = toxicity, usual class: cytotoxic | hit rate 2% among 360,000;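 also: 0% = DMSO wells and -100% = cell-free medium wells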
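Using the IDH1-knockdown HT-1080 line run in the same batch and compound series as the NT line, viability after 48 h at 37 °C was determined by CellTiter-Glo luminescence and expressed as % activity.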
DT40 TDP1 no CPT: qHTS for Inhibitors of human tyrosyl-DNA phosphodiesterase 1 (TDP1): qHTS in cells in absence of CPT; AID 686978, 2013; hit rate 15% among 420,000; Potency, µM (series often up to 46.2 µM), without a hit: at the top dose activity change, negative = growth inhibition, hits mostly inhibitors; DT40 Tdp1-/- hTDP1 cells, no CPT, ATP luminescence, 48 h; also: nearly all actives have a fitted effect of over 55% in size
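Luminescent ATP content (CellTiter-Glo) served as the growth readout. Knockout chicken DT40 cells expressing human TDP1 were exposed to compounds without camptothecin for a minimum 48 hr at 37 °C.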
KB-3-1 cytotox: kills parental KB-3-1 adenocarcinoma cells; KB-3-1 viability, CellTiter-Glo ATP luminescence, 72 h; Potency, µM (top dose mostly 46.1 µM), actives largely listed as cytotoxic; hit rate 1.4% among 400,000; also: nearly all actives have a fitted effect of over 60% in size
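Cytotoxicity measured as CellTiter-Glo luminescence after 72 h at 37 C. Compound titrations were pinned onto drug-naive KB-3-1 parental adenocarcinoma cells grown in DMEM with 10% FBS, and normalized data fitted to concentration-response curves.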
HT1080-NT tox: kills 2HG-producing HT-1080-NT fibrosarcoma cells; HT-1080-NT fibrosarcoma viability, CellTiter-Glo ATP luminescence, 48 h; Potency, µM (titrated, usually from 46.1 µM), for the others: at the top dose activity, negative = less viability, hits mostly cytotoxic; hit rate 1.6% among 360,000; AID 686970;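 also: NT is the 2HG producing partner of a matched IDH1 knockdown line; 0% = DMSO-treated cells and -100% = media-only wells without cells; nearly all actives have a fitted effect of over 55% in size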
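A 48-hour cytotoxicity screen used HT-1080-NT cells plated 2 hours before compound delivery. ATP-based CellTiter-Glo luminescence measured viability, normalized to DMSO and no-cell controls.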
Numbers without * were called inactive; i = inactive; ? = inconclusive; . = no result shown. Calls follow the shape of the dose curve; as a rule, active = well fitted curve in the direction sought with a large enough effect; inconclusive = small, poorly fitted or top-dose-only effect, or another doubt; inactive = no such curve, though single readings can be large; an effect the other way counts as inactive or inconclusive. Unless noted, % is scaled to controls: 0 for no effect and ±100 for the full control effect; potency is read from the fitted curve at half-maximal effect.

SMILES	TDP1 cell CPT	KB-V1 cytotox	HT1080 IDH1KD tx	DT40 TDP1 no CPT	KB-3-1 cytotox	HT1080-NT tox
CCc1cccc2c(-c3ccc(F)cc3)nc(SCC(=O)Nc3ccccc3)nc12	?	.	.	-25%	.	.
CCOC(=O)c1cnc2c(C(F)(F)F)cccc2c1Nc1cccc(C(=O)OC)c1	?	i	.	15µM*	i	.
CCOc1ccc(N2CC(NC(=O)C3CCCC3)CC2=O)cc1 (stereo unspecified)	1%	.	.	2%	.	.
O=C(NCC1CCCO1)c1ccc(CS(=O)(=O)c2ccc(Cl)cc2)o1 (stereo unspecified)	?	23µM*	5%	-1%	i	16%
Cc1ccc(C(=O)Cn2c(=N)n(CCN3CCOCC3)c3ccccc32)cc1	?	i	-4%	?	i	-7%
COc1ccc(N(CC(=O)Nc2ccc3c(c2)OCO3)S(=O)(=O)c2ccc(F)cc2)cc1	?	?	-10%	?	i	-6%
Cc1ccc(S(=O)(=O)c2cn(CC(=O)Nc3ccc4c(c3)OCO4)c3ccccc3c2=O)cc1	0%	i	.	?	i	.
CC(C)[C@@H](C(=O)NC1CCN(Cc2ccccc2)CC1)N1C(=O)N2CCc3c([nH]c4ccccc34)[C@@]2(C)C1=O	18µM*	?	-23%	13µM*	i	-14%
CC(=O)Nc1ccccc1-c1nc2ccccc2n(CC(=O)c2ccc(C)c(C)c2)c1=O	21µM*	i	.	?	i	.
O=C(Nc1ccc(Cl)cn1)c1cccc(S(=O)(=O)N2CCOCC2)c1	-29%	21µM*	-3%	-22%	i	0%
Cc1nc2ccccc2c(=O)n1-c1ccc(NC(=O)c2ccc([N+](=O)[O-])cc2)cc1	?	i	.	?	i	.
CN(Cc1c(F)cccc1Cl)C(=O)CNC(=O)c1cccs1	1%	i	4%	0%	i	0%
Cc1csc(SCC(=O)Nc2nc(-c3ccccc3)cs2)n1	?	i	6%	?	i	13%
CC(=O)Nc1ccc(S(=O)(=O)N(C)CC(=O)OCC(=O)N(C)C2CCS(=O)(=O)C2)cc1 (stereo unspecified)	-11%	i	-7%	-4%	i	0%
Cc1cc(Cl)ccc1NC(=O)CSc1nc2c(c(=O)[nH]1)CCC2	-13%	.	.	-17%	.	.
COc1ccc(C(=O)CCc2ccccc2)cc1	1%	i	22%	-2%	i	15%
Cc1[nH]c2ccccc2c1SCCNC(=O)c1ccccc1F	?	i	.	?	i	.
CCOc1ccc2c(c1)OC(c1ccc(OC)cc1)(C(F)(F)F)NC2=O (stereo unspecified)	3.3µM*	5.2µM*	4.6µM*	3.3µM*	5.2µM*	?
COc1cc(NC(=O)Nc2cccc([N+](=O)[O-])c2)cc(OC)c1	?	?	?	?	i	-26%
COc1ccc(CN2C(=O)c3oc4ccccc4c(=O)c3C2c2ccc(O)cc2)cc1 (stereo unspecified)	16%	i	.	-20%	i	.
COc1cccc(CNS(=O)(=O)c2ccc3c(c2)C(C(C)C)C(=O)N3)c1 (stereo unspecified)	?	i	.	13µM*	?	.
Oc1ccc(/C(Cc2ccc3ccccc3n2)=N\Nc2ccccc2)c(O)c1	?	?	?	23µM*	?	?
COc1ccc(Cl)cc1NC(=O)CN(C)C(=O)CCc1nc2ccccc2c(=O)[nH]1	?	i	-6%	-21%	i	-3%
O=C(Nc1ccc2c(c1)OCO2)C1CCN(S(=O)(=O)c2cccs2)CC1	-20%	i	-1%	-17%	i	?
Cc1ccccc1OCCN(C#N)c1nc(N(C)C)nc(N(C)C)n1	?	?	-15%	16µM*	i	0%
SMILES	TDP1 cell CPT	KB-V1 cytotox	HT1080 IDH1KD tx	DT40 TDP1 no CPT	KB-3-1 cytotox	HT1080-NT tox
COc1ccc(-c2cc(-c3ccccc3)nc(N3CCCC3)n2)cc1OC	-7%	8.2µM*	-26%	-19%	i	4%
CCCn1c(=O)c2c(C(=O)OCC)cc(-c3ccco3)nc2n(CCC)c1=O	0%	18µM*	3%	-17%	i	3%
Cc1ccsc1CN(Cc1ccco1)c1cnc(S(C)(=O)=O)nc1C(=O)Nc1ccc(Cl)cc1	?	i	.	?	i	.
CC1=C(c2ccccc2)CCC1=O	2%	?	5%	4%	i	10%
C[N+]1(CC(=O)c2ccc(Oc3ccccc3)cc2)CCOCC1	?	i	.	?	i	.
COc1ccc(CCn2c(=N)c(C(=O)NC3CCCC3)cc3c(=O)n4ccccc4nc32)cc1	4.1µM*	i	7%	3.3µM*	i	-1%
O=C(CN1C(=O)NC2(CCCC2)C1=O)Nc1cc(S(=O)(=O)N2CCCCC2)ccc1Cl	?	?	14%	?	i	-4%
COc1cccc(CNCc2ccc(OC)c3ccccc23)c1OC	21µM*	i	?	16µM*	i	?
Cn1nc(C(=O)Nc2nc(-c3ccc(F)cc3)cs2)ccc1=O	?	i	-10%	6.5µM*	i	-20%
CCOc1ccccc1NC(=S)N1CCN(c2ccccc2F)CC1	?	i	3%	21µM*	i	8%
Nc1nc2ccccc2n1C(=O)c1ccc(F)cc1	?	?	?	18µM*	?	?
C=CCNc1nc(-c2sc(NC(=O)C(C)(C)C)nc2C)c(-n2cc(-c3ccccc3)nn2)s1	21µM*	16µM*	?	15µM*	?	?
Cc1ccc2c(c1)S/C(=C/c1ccc[n+](C)c1)N2CCO	3.3µM*	?	?	2.6µM*	?	?
CCc1nn2c(=O)cc(COC(=O)c3ccccc3NC(=O)COc3ccc(C)c(C)c3)nc2s1	5.2µM*	.	.	6.5µM*	.	.
Cc1ccc([C@H]2N[C@]3(CCCN(Cc4ccco4)C3=O)[C@H]3C(=O)N(C)C(=O)[C@@H]23)cc1	-19%	i	-2%	-9%	i	15%

Bioassay records (PubChem BioAssay)
